This is a sample that favours compounds with a hit; in the whole collection about 12% have one here.
HP1b binding inh: blocks HP1-beta chromodomain binding to methylated histone tails | P83916 | AlphaScreen HP1-beta / biotin-H3K9me3 peptide binding | Potency, µM (top dose mostly 114 µM), without a hit: at the top dose activity change, negative = inhibition, usual class: inhibitors | 390,000 compounds, 0.56% hits; also: nearly all actives have a fitted effect of over 70% in size
Target sequence (P83916 whole entry, looked up): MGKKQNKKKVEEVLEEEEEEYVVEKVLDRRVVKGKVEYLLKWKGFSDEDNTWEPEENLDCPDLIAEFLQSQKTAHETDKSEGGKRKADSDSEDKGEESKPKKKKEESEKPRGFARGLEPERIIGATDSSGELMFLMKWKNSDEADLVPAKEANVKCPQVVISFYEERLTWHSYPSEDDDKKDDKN
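AlphaScreen: HP1-beta (50 nM) preformed 30 min with biotin-H3(1-18)K9me3 peptide (50 nM) in PBS pH 7.4, 0.01% Tween-20. Compound added for 30 min at RT, then streptavidin donor/nickel chelate acceptor beads (10 ug/mL) for 30 min.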
BAZ2B block: blocks human BAZ2B. Q9UIF8. Potency, µM (highest dose often 114 µM), without a hit: at the top dose activity change, negative = inhibition, most hits filed as inhibitors. AlphaScreen BAZ2B-H3K14Ac peptide displacement. 360,000 compounds, 4.4% hits; also: % is scaled to controls: 0 for no effect and ±100 for the full control effect; nearly all actives have a fitted effect of over 60% in size
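Complex of BAZ2B and biotin-H3K14Ac (50 nM apiece) forms over 30 min at RT, then faces library compounds up to 110 uM for another 30 min; AlphaScreen beads added, 20 min dark incubation, luminescence read.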
Sfp PPTase inh: inhibitors of Bacillus subtilis Sfp phosphopantetheinyl transferase | 310,000 compounds, 3.5% hits | Biochemical Sfp PPTase activity, qHTS | AID 1490 | Potency, µM, for inactives: largest response in the series, negative = inhibition, most hits filed as inhibitors;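 also: the enzyme is Sfp with the accession as filed and its product quenches rhodamine fluorescence; 0% = enzyme reaction without inhibitor and -100% = no enzyme wells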
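With Hepes-Na pH 7.6 buffer containing 10 mM MgCl2, Sfp (15 nM) modified BHQ-2-YbbR (12.5 uM) using rhodamine-CoA (5 uM). Two reads 30 minutes apart at 525/598 nm yielded each well's rate.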
G9a block: inhibitors of human histone lysine methyltransferase G9a. Q96KQ7. 350,000 compounds, 8.8% hits. Potency, µM (doses to about 102 µM), without a hit: at the highest dose activity, negative = inhibition, most hits filed as inhibitors. G9a H3K9 monomethylation, AlphaScreen, 2 h; also: % is scaled to controls: 0 for no effect and ±100 for the full control effect; nearly all actives have a fitted effect of over 75% in size
Target sequence (Q96KQ7 913-1193 limits assumed): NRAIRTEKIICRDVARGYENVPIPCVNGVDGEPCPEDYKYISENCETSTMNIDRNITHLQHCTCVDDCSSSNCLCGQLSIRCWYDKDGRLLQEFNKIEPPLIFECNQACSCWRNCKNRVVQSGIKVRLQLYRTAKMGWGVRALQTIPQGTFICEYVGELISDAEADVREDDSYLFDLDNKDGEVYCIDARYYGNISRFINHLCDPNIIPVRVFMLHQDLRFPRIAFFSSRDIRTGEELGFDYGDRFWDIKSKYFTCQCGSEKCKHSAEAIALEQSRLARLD
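AlphaScreen detection with an anti-monomethyl H3K9 antibody quantified product after a 2 h room-temperature reaction containing 500 nM biotinylated H3K9 peptide, 20 µM SAM and 20 nM enzyme, which had been preincubated 15 min with compound.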
L3MBTL1 inh: L3MBTL1 (human) inhibition. Potency, µM (top dose mostly 57.1 µM), inactives show top-dose activity, negative = inhibition, most hits filed as inhibitors. AID 485360. Q9Y468. 230,000 compounds, 0.66% hits. AlphaScreen L3MBTL1–H3K9me1 peptide binding; also: % is scaled to controls: 0 for no effect and ±100 for the full control effect; nearly all actives have a fitted effect of over 60% in size
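L3MBTL1 50 nM + b-AHA-H3(1-15)K9me1 75 nM, 30 min RT; compound added, 30 min RT; streptavidin donor/Ni-chelate acceptor beads 10 ug/mL each final, 30 min RT dark; AlphaScreen read.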
JMJD2A Tudor inh: JMJD2A Tudor domain (human) inhibition; O75164; Potency, µM (top dose mostly 114 µM), for inactives: at the top dose activity change, negative = inhibition, usual class: inhibitors; AlphaScreen JMJD2A-Tudor / H3K4me3 peptide binding; 390,000 compounds, 4.4% hits; AID 504339; also: % is scaled to controls: 0 for no effect and ±100 for the full control effect; nearly all actives have a fitted effect of over 50% in size
Numbers without * were called inactive; ? = inconclusive; · = not tested or not shown; [ ] = remark or other dose. Calls follow the shape of the dose curve; as a rule, active = well fitted curve in the direction sought with a large enough effect; inconclusive = small, poorly fitted or top-dose-only effect, or another doubt; inactive = no such curve, though single readings can be large; an effect the other way counts as inactive or inconclusive. Potency is read from the fitted curve at half-maximal effect.

SMILES	HP1b binding inh	BAZ2B block	Sfp PPTase inh	G9a block	L3MBTL1 inh	JMJD2A Tudor inh
N#CC1=C(N)Oc2cc(O)ccc2C1c1ccncc1 (stereo not given)	1%	-31%	3%	?	-2%	-5%[11.4 µM]
CSc1ccc(-c2ccco2)nn1	32%	-22%	32µM*	32µM*	·	-3%
COc1ccccc1NC(=O)CCNS(=O)(=O)c1ccc2c(c1)CCN2C(=O)C1CC1	19%[57 µM]	-5%	·	31%[59 µM]	·	-23%
O=C(O)c1ccc2c(c1)C(=O)N([C@H](Cc1ccccc1)C(=O)O)C2=O	·	79µM*	-2%	4%[12.7 µM]	49%	-28%
CC(C)NCC(O)Cn1c2c(c3ccccc31)CCc1c-2cnn1-c1ccccc1 (stereo not given)	?	?	?	?	-11%	50µM*
COc1ccc(C2Nc3ccccc3C(=O)N2O)cc1OC (stereo not given)	47%	-23%	-5%	10µM*	1%	?
Cc1cc(C)cc(OCC(=O)NC(Cc2c[nH]c3ccccc23)C(=O)O)c1 (stereo not given)	16%	-12%	·	-12%[59 µM]	·	-17%
O=C(Cn1c(=O)n(-c2ccc(F)cc2)c(=O)c2sc3ccccc3c21)NC1CCCCC1	16%	-10%	·	-26%[59 µM]	·	-13%
CC1=C(c2ccc(C)c(C)c2)S(=O)(=O)N=C1N1CCC(C(=O)NCCc2ccco2)CC1	?	-17%	·	8%[59 µM]	·	-24%
CC(C)CCn1c(SCCc2ccccc2)nc2c1c(=O)[nH]c(=O)n2C	-17%	2%	-11%	?	·	-19%
Cc1cc2[nH]c(=O)c(=O)[nH]c2cc1S(=O)(=O)Nc1cccc(C(F)(F)F)c1	23%	-2%	·	-31%[59 µM]	·	-13%
CCN(CC)C(=O)c1ccc2c(c1)N(Cc1c(F)cccc1Cl)C(=O)c1ccccc1S2	23%	·	·	-18%[59 µM]	·	-22%
COc1cc(C(=O)NNc2nc3cc4c(cc3s2)OCO4)cc(OC)c1OC	43%	4%	20µM*	?	0%	-14%
CCCOc1ccc(C(=O)Nc2nonc2-c2ccc(OCC)cc2)cc1	16%	-1%	·	-17%[59 µM]	·	-15%
CCc1nn2c(=O)cc(COc3cccc(NC(=O)c4ccco4)c3)nc2s1	13%	?	11%	·	·	25µM*
Cc1nc2ccn(Cc3ccco3)c(=O)c2cc1C(=O)Nc1ccc(F)cc1	22%	-16%	·	0%[59 µM]	·	-12%
Cc1cccc(NC(=S)NNc2ncc(C(F)(F)F)cc2Cl)c1	?	8%	1%	-11%[59 µM]	2%	-29%
O=C(NNc1nc2ccc(Cl)cc2s1)c1cc(-c2cccs2)nc2ccccc12	49%	-34%	-4%	-9%	-25%	?
O=C1C2C3C=CC(CC3)C2C(=O)N1/N=C/c1c(O)ccc2ccccc12 (stereo not given)	19%	-5%	-11%	25µM*	-17%	-7%
O=C(C(c1ccccc1)c1ccccc1)N1CCN(Cc2ccccn2)CC1	?	56µM*	-34%	?	-5%	4µM*
COc1cc(CNn2c(C)n[nH]c2=S)cc(Cl)c1OCc1ccc(F)cc1	15%	?	-26%	?	·	-22%
O=C1CCCC/C1=N\Nc1ccc(C2CCCCC2)cc1	·	?	?	·	3%	·
O=C(O)CCN1C(=O)/C(=C2\C(=O)N(Cc3ccc(F)cc3)c3ccccc32)SC1=S	28µM*	2.5µM*	-12%	16µM*	·	25µM*
O=C1c2oc3ccc(F)cc3c(=O)c2C(c2cccc(O)c2)N1CCCN1CCOCC1 (stereo not given)	61%	-12%	7%	-14%	-5%	-6%
Cc1ccc2cc(CN(Cc3ccco3)S(=O)(=O)c3c(C)ccc4nsnc34)c(=O)[nH]c2c1	-12%	?	16µM*	?	·	?
CCC(C(=O)Nc1nnc2n1CCS2)c1ccccc1 (stereo not given)	16%[57 µM]	-37%	·	-47%[59 µM]	·	-24%
Cc1cc2ccc(=O)oc2cc1OC[C@@H](O)C(C)(C)O	·	·	4%	·	·	·

Source: PubChem (National Center for Advancing Translational Sciences (NCATS))
